# Measurements as given in ChEMBL document CHEMBL3988442, “University of Dundee, Small-Polar-MMV Screening Library” (2021).
# The whole screen tested about 48,000 compounds, of which about 13,000 (27%) showed an effect of 50% or more. The list shows a part of the results.
# System: Wolbachia pipientis
# Experiment: Anti-Wolbachia Cell-Based Screen
# Format: functional
# Parameters: scale not given: in the data most compounds retested in dose-response had high values
# Details: 5 µM
row,SMILES,Percent Effect
1,O=C(NCc1cnn2ccccc12)NC1CCCC1,-4.156%
2,COc1cccc(S(=O)(=O)NC(=O)COc2c(C)cccc2C)c1,-5.351%
3,CC(C)CC(=O)N1CC[C@@H]2[C@H](CC1)N(S(C)(=O)=O)CCS2(=O)=O,1.552%
4,Cc1cccnc1C(Cc1ccsc1)NC(=O)Cn1cccnc1=O (configuration not stated),151.6%
5,Cn1cnc(S(=O)(=O)NCCCN2CCCC2=O)c1Cl,106%
6,CC(C)(C)NS(=O)(=O)c1ccc(NC(=O)C2CC2)cc1,-16.45%
7,COCC1CCCCN1Cc1nc(-c2ccoc2)oc1C (configuration not stated),2.327%
8,Cc1cc(N2CCC(n3cc(CN4CCSCC4)nn3)CC2)ccn1,-12.68%
9,CCCn1[nH]cc/c1=N\C(=O)CN1CCCC1c1cccn1C (configuration not stated),-13.94%
10,CNc1nc(C2CCCCN2C(=O)COC)nc2c1CN(C)CC2 (configuration not stated),112%
11,CCC1=N[C@@]2(CC[C@@H]3CN(C(=O)NCc4ccccc4)C[C@@H]32)C(=O)N1,-15.34%
12,O=C(CC1CCCC1)NCCNCc1cccc2c1OCCO2,-15.98%
13,COCCN1CCN(CCCS(C)(=O)=O)CC1C (configuration not stated),0.5325%
14,CC(SCC(=O)NCCC#N)c1ccc(Cl)cc1 (configuration not stated),5.18%
15,CCN1CCN(C2CCN(C(C(N)=O)c3ccccc3)CC2)C1=O (configuration not stated),-3.87%
16,CCC(C)n1cnc(S(=O)(=O)N(C)c2cccnc2N(C)C)c1 (configuration not stated),2.284%
17,CCn1cnnc1C1CCN(C(=O)c2cc(OC)ccc2OC)CC1,101%
18,CCC(Nc1nnnn1-c1ccccc1)C(=O)NCc1ccsc1 (configuration not stated),4.065%
19,Clc1ccccc1CCn1ccnc1-c1cn(C2CCNCC2)nn1,101.1%
20,Cc1noc(C)c1CNCc1nn(-c2ccccc2)c2c1CCC2,-8.034%
21,O=C(O)C(F)(F)F.O=C(c1ccc2[nH]ccc2c1)N1Cc2nc(CN3CCCCC3)oc2C1,-9.773%
22,CN(C1CCN(c2ccccn2)CC1)S(=O)(=O)c1ccc(F)cc1,18.41%

row,SMILES,Percent Effect
1,CC(C)C(=O)N1CCC2(CCN2CC2CC2)C1.O=C(O)C(F)(F)F (configuration not stated),-2.181%
2,O=c1ccc2c([nH]1)CCC(NS(=O)(=O)C1CC1)C2 (configuration not stated),112.2%
3,Cn1ccnc1CN1CCC2(CC1)CC(NC(=O)c1ccccn1)CO2.O=C(O)C(F)(F)F (configuration not stated),-5.802%
4,Cc1ccc(C(=O)NCCNC(=O)c2cncnc2C(C)C)cc1F,15.15%
5,COC(=O)c1sc(C(NC(=O)c2ccccc2)C2CC2)nc1C (configuration not stated),-18.8%
6,CCCS(=O)(=O)NCc1cccnc1Oc1ccc(C)nc1,-8.382%
7,Cc1nn(C)c(Cl)c1C1CCCN1C(=O)c1ccc2c(c1)OCO2 (configuration not stated),4.266%
8,CCC(=O)N1CCN(C(=O)Nc2cccc(F)c2)[C@H]2CS(=O)(=O)C[C@H]21,4.618%
9,CCN(Cc1cccc(NC(=O)COC)c1)C(C)=O,-0.3601%
10,CC(C)(C)c1nc(CN2CCC3(CCCO3)CCC2=O)no1 (configuration not stated),-4.31%
11,Cn1cc(C2(C)CN(C(=O)Nc3ccccc3F)CCO2)cn1 (configuration not stated),1.448%
12,C=C(C)COc1ccccc1C(=O)N1CCC(C(=O)NCC)C1 (configuration not stated),83.75%
13,COc1ccccc1OC1CN(C(=O)CN(C)Cc2ccncc2)C1,-7.187%
14,CCc1n[nH]c(C2CN(CCc3cccs3)CCO2)n1 (configuration not stated),2.973%
15,Cc1nc(O)ccc1C(=O)N1CCCC1c1nc(-c2ccccc2)n[nH]1 (configuration not stated),-6.533%
16,CN1C[C@H](O)[C@]2(CCN(Cc3ccc(F)c(F)c3)C2)S1(=O)=O,108.2%
17,COC(=O)N1CCCC(C(=O)Nc2ccccc2CN2CCCC2)C1 (configuration not stated),22.7%
18,CC(C)CN1C(=O)COC[C@@H]1[C@H](O)c1ccc(NC(=O)C2CC2)cc1,-2.654%
19,COC[C@@H]1CC[C@H]2[C@H](CCN2S(=O)(=O)c2cccc(C)c2)O1,4.659%
20,Cc1ccc2oc(=O)n(CCC(=O)N3CCCC4(CNC(=O)O4)C3)c2c1 (configuration not stated),-2.854%
21,Cc1cnc(N2CC[C@H]3[C@@H]2CCC(=O)N3c2ccccc2)nc1.O=C(O)C(F)(F)F,112.6%
22,CS(=O)(=O)N1CCC(n2nnn(-c3ccccc3)c2=O)CC1,113.8%

row,SMILES,Percent Effect
1,c1ccc(CN2CCN(Cc3cscn3)CC2)cc1,8.549%
2,CN(C)C(=O)C1CN(Cc2ccc(C#N)cc2)c2ccccc2O1 (configuration not stated),-2.727%
3,O=C(CN1CCOC(Cn2cccn2)C1)NC1CCN(C2CC2)CC1 (configuration not stated),-5.348%
4,CCC(=O)NC1CCCN(Cc2ccc(NC(C)=O)cc2)C1 (configuration not stated),21.19%
5,CC(C)(CCS(C)(=O)=O)CNc1ccc2ccc(F)cc2n1,0.04358%
6,c1ccc(CCCN2CCN(c3ccc4nncn4n3)CC2)cc1,101.5%
7,O=C(Nc1ccc2ncccc2c1)C1CC(=O)N(Cc2ccccn2)C1 (configuration not stated),-4.026%
8,O=C(c1cc(C2CC2)[nH]n1)N1CCN(Cc2ccc3c(c2)OCO3)CC1,118.4%
9,Cc1nc(C)n(C2CCCN(C(=O)c3cn4c(C)cccc4n3)C2)n1 (configuration not stated),8.927%
10,CC(Nc1ccc(CCN2CCCCC2)cc1)C(=O)N(C)CCC#N (configuration not stated),-7.662%
11,CCC1CN(Cc2c(O)ccc3oc4c(c23)CCCC4)CCO1 (configuration not stated),-8.053%
12,Cc1ccc(CN2CCC3(C2)C(=O)N(CC2CC2)c2ccccc23)s1.O=C(O)C(F)(F)F (configuration not stated),106.7%
13,CNc1ncccc1CN1CCC1c1cc(N)nc(C)n1 (configuration not stated),93.93%
14,Cl.Cl.O=C([C@@H]1CSCN1)N1CC2(CCNCC2)c2cc(Cl)ccc21,111%
15,CC(NC(N)=O)C(=O)Nc1ccc(OCc2cccc(F)c2)c(F)c1 (configuration not stated),-7.991%
16,CCC(NC(=O)C(C)C)c1ccccc1C (configuration not stated),112%
17,Cc1cc(CN(C)Cc2csc(-c3ccc(C(C)C)cc3)n2)no1,-4.334%
18,O=C(CN1CCCC(c2ncc[nH]2)C1)NCC(F)(F)F (configuration not stated),-4.538%
19,Cc1csc(CN(C)C2CCN(c3sccc3C#N)C2=O)n1 (configuration not stated),9.47%
20,Cc1nc(CN2CCN(Cc3ccoc3)Cc3cccnc32)cs1.O=C(O)C(F)(F)F.O=C(O)C(F)(F)F.O=C(O)C(F)(F)F,3.214%
21,COC[C@@H]1CC[C@H]2[C@H](CCN2S(=O)(=O)c2ccc(F)cc2)O1,6.066%
22,O=C(Nc1cnc2n1CCCC2)c1cccc(OCC(F)(F)F)c1,-7.584%

row,SMILES,Percent Effect
1,CCc1ccsc1C(=O)N1CCCC(c2noc(C)n2)C1 (configuration not stated),-6.826%
2,CS(=O)(=O)N[C@@H]1COC[C@@H]2CN(Cc3ccco3)C[C@@H]21,121.7%
3,O=S(=O)(C1CC1)N1CCC2(CCCN(c3ncc(F)cn3)C2)C1 (configuration not stated),-1.558%
4,CC(C)c1nc(C2CCCN(C(=O)c3ccc4nccn4c3)C2)no1 (configuration not stated),-6.875%
5,CCOc1ccc(CC(=O)N2CCCC2c2cc(C)on2)cc1 (configuration not stated),5.942%
6,CC(C)c1nc(C2CCCN(C(=O)CCn3cncn3)C2)no1 (configuration not stated),109.8%
7,COc1ccc(S(=O)(=O)N2Cc3c(CN(C)C)nn(C)c3C2)cc1.O=C(O)C(F)(F)F,-0.8573%
8,COCCN1CCC(CNC(=O)C2(c3cc(C)cc(C)c3)CCC2)C1 (configuration not stated),8.369%
9,CN(C)c1cc(C(F)(F)F)nc(N2CCCC2c2ccccn2)n1 (configuration not stated),96.36%
10,Cc1cccc(N2CC3(COCCN(c4ccncn4)C3)OCC2=O)c1 (configuration not stated),-13.92%
11,O=c1n(CCSCc2ccccc2Br)nc2ccccn12,-15.86%
12,CN(CCN1CCCCCC1)C(=O)c1cc(CN2CCCC(O)C2)on1 (configuration not stated),-22.76%
13,CCN(CC)Cc1nc(Cc2cccc(C(F)(F)F)c2)no1,107.6%
14,CCN(CC)S(=O)(=O)N1CCC(c2c(C(N)=O)sc3ccccc23)C1 (configuration not stated),158.5%
15,COCc1ccc(C(=O)N2CCC(Oc3ccccc3)(C(=O)O)CC2)o1,-4.026%
16,Brc1cnc(NCCCOCC2CCOCC2)nc1,13.33%
17,CC(=O)N1CCCN(C(=O)c2oc(Br)cc2C)CC1,-21.77%
18,O=S1(=O)NCC2(CCCN(Cc3cccnc3)C2)Oc2ncccc21 (configuration not stated),131.9%
19,Cc1nc(C2CCCN(C(=O)c3ccco3)C2)no1 (configuration not stated),13.92%
20,Cc1noc(C)c1S(=O)(=O)N1CCC(Oc2cccnn2)CC1,-5.902%
21,CCSCc1ccc(C(=O)N2CCCN(CC(N)=O)CC2)cc1,111.3%
22,CN(C)C(=O)CO[C@H]1COCCN(C2CCOCC2)C1,-5.811%

row,SMILES,Percent Effect
1,N[C@@H](Cc1ccccc1)c1nnc(S(=O)(=O)Cc2ccccc2)o1,107.1%
2,CNC(=O)C1(C)CN(c2nnc(C)c3ccccc23)CCO1 (configuration not stated),101.8%
3,COc1cccc2ccc(CN3CCN(c4ncccc4C)CC3)nc12,2.179%
4,NC(=O)c1cccc(NC(=O)CSc2ccc3c(c2)CCC3)c1,10.83%
5,COc1cc(N2C[C@@H](C)[C@](O)(C3CC3)C2)ncn1,-12.89%
6,c1ccc(CN2CCOC3(CCCN(c4nccs4)C3)C2)cc1 (configuration not stated),-0.1767%
7,O=C(c1ccn(-c2cccc(Cl)c2)n1)N1CCN(C2CC2)CC1,7.351%
8,CS(=O)(=O)c1ccc(CN2CCCC3(C2)C(=O)Nc2ccccc23)cc1 (configuration not stated),12.45%
9,CN(C)S(=O)(=O)N1CCN(C(=O)OC(C)(C)C)CC12CCCCC2,120.5%
10,Cc1nc(CN2CCCC(N(C)Cc3nc(C)c(C)o3)C2)no1 (configuration not stated),-3.907%
11,Cc1cccc(C(=O)N2CCN(c3ccc(-n4cccc4)nn3)CC2)c1,0.6328%
12,CCc1nnc2n1CCN(Cc1csc(-c3ncccn3)n1)C2,-18.32%
13,Cc1cccc(CN2CCS(=O)(=O)[C@@H]3CCN(C(=O)C4CC4)CC[C@@H]32)n1.O=C(O)C(F)(F)F,4.108%
14,CC(C)c1cc(NC(=O)CNC2CCCN(c3cccnn3)C2)on1 (configuration not stated),100.2%
15,O=C(c1ccc2cc[nH]c2c1)N1CCCN(Cc2cscn2)CC1,102.9%
16,CCNC(c1cccnc1)c1ccc(F)c(C)c1 (configuration not stated),95.54%
17,Cc1cc(C)cc(C(C)NCc2nnc(C)s2)c1 (configuration not stated),-26.09%
18,C[C@@H]1CN(C(=O)C2CCOCC2)C[C@]12CCN(c1cccnc1)C2=O.O=C(O)C(F)(F)F,-10.36%
19,CN(CCNC(=O)NCc1ccncc1)C1CCCC1,0.2327%
